# Screening data from PubChem.
# In the library only some 0.9% were active in any assay of this set; here they are far more common.
# Eya2 phos inh = qHTS Assay for Inhibitors of the Phosphatase Activity of Eya2; Protein phosphatase EYA2 (Homo sapiens), O00167; recombinant Eya2, OMFP fluorescence dephosphorylation (OMFP is methylfluorescein phosphate); Potency, µM (top dose mostly 76.9 µM), usual class: inhibitors; actives 0.006% (n = 330,000)
#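 Eya2 protein (added as 0.2 uM solution) was preincubated with compound for 10 min at ambient temperature in 50 mM HEPES pH 7.5, 50 mM NaCl, 5 uM MgCl2, 0.05% BSA, 1 mM DTT. OMFP (added at 50 uM) then reacted 10 min; fluorescence read at 485/525 nm.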
# B2AR arrestin = qHTS assay of beta-arrestin-biased ligands of beta2-adrenergic receptor; Beta-2 adrenergic receptor (Homo sapiens), P07550; actives 0.02% (n = 330,000); beta-arrestin recruitment to beta2AR, cell-based reporter; AID 492947, 2010; Potency, µM (doses to about 46.1 µM), usual class: activators; also: nearly all actives have a fitted effect of over 65% in size
# Six1-Eya2 blk = qHTS Assay for Inhibitors of the Six1/Eya2 Interaction | AlphaScreen GST-Six1/His-Eya2 binding, biochemical; stronger effect = lower value | actives 0.56% (n = 360,000) | Homeobox protein SIX1 (Homo sapiens) + Protein phosphatase EYA2 (Homo sapiens), … | AID 651725, 2012 | activity change, % (concentration not given with the values); in the data active = activity change below about -65%; inconclusive = mostly about -30% to -63%
# Target sequence (O00167 whole entry, looked up): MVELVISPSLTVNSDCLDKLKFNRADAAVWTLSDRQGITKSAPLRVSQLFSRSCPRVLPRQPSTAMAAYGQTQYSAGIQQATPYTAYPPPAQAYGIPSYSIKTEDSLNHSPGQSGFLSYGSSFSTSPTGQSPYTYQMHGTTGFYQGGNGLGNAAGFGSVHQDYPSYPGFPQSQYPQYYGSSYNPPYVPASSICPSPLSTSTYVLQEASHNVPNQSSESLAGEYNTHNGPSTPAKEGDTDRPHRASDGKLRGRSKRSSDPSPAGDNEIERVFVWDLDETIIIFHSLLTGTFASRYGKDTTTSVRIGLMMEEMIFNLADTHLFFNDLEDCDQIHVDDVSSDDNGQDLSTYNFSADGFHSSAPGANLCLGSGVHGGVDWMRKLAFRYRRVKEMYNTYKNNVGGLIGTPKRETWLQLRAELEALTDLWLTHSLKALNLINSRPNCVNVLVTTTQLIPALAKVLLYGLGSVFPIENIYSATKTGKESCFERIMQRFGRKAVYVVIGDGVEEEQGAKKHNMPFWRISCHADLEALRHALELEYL
# Target sequence (Q15475 whole entry, looked up): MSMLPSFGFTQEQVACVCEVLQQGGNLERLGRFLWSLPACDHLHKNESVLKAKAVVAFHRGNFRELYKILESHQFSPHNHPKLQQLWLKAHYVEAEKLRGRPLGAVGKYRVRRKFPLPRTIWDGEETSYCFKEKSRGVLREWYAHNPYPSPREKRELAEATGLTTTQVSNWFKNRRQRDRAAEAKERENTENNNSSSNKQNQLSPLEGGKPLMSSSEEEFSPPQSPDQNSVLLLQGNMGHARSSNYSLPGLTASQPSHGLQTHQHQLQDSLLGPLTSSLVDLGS
#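 AlphaScreen luminescence read after one hour at 37 °C in darkness. Pin-transferred compounds met GST-Six1 and His-Eya2 protein (5X stock 250 nM/500 nM) plus glutathione donor and Ni-chelate acceptor beads (5X, 50 ug/mL).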
# L3MBTL1 inh = qHTS Assay for the Inhibitors of L3MBTL1; AlphaScreen L3MBTL1–H3K9me1 peptide binding; Potency, µM (doses to about 57.1 µM), usual class: inhibitors; actives 0.66% (n = 230,000); AID 485360, 2010; also: nearly all actives have a fitted effect of over 60% in size
#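 L3MBTL1 (50 nM) pre-complexed 30 min with biotinylated H3(1-15)K9me1 peptide (75 nM), then compounds added for 30 min at room temperature; AlphaScreen streptavidin donor/nickel chelate acceptor beads (10 ug/mL final) read after 30 min dark incubation.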
# CtBP-E1A blk = qHTS Assay for Inhibitors of the CtBP/E1A Interaction; AlphaScreen GST-E1A/His-CtBP binding, 1536-well; stronger effect = lower value; actives 0.49% (n = 340,000); AID 651724, 2012; activity change, % (concentration not given with the values); CtBP / adenovirus E1A interaction (AlphaScreen); in the data active = activity change below about -65%; inconclusive = mostly about -30% to -63%
#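 AlphaScreen with 125 nM GST-E1A and 125 nM His-CtBP (5X stocks) in Tris pH 8.0, 300 mM NaCl, BSA, Tween 20, TCEP. Compounds preincubated 2 h at 37 deg C, then glutathione donor/nickel acceptor beads added for 1 h at 37 deg C in dark.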
# Numbers stand for hits; . = inactive; ? = inconclusive; / = no result shown; ! = a repeat was not active; [ ] = another dose, or the depositor's remark. Unless noted, calls follow the shape of the dose curve; as a rule, active = well fitted curve in the direction sought with a large enough effect; inconclusive = small, poorly fitted or top-dose-only effect, or another doubt; inactive = no such curve, though single readings can be large; an effect the other way counts as inactive or inconclusive.
SMILES,Eya2 phos inh,B2AR arrestin,Six1-Eya2 blk,L3MBTL1 inh,CtBP-E1A blk
CC(C)(C)c1n[nH]c(=S)n(/N=C/c2cccs2)c1=O,.,.,.,.,.
Cn1cccc1-c1cc(C(=O)N/N=C/c2ccccc2Cl)[nH]n1,.,.,.,/,.
COc1cc(OC)c2cc(C(=O)N/N=C/c3cccc(OC)c3O)[nH]c2c1,.,.,?,.,-75.5
COc1ccccc1/C=C/C=N/n1c(-c2ccccn2)n[nH]c1=S,.,.,-67,?,/
CNc1ccc(Br)cc(C(=O)/C=C/c2ccc3c(c2)OCO3)c1=O,.,.,.,28µM,.
CC(C)(NC(=O)NC(CO)c1ccccc1)c1cccc(C(C)(C)NC(=O)NC(CO)c2ccccc2)c1 (stereo unspecified),.,6.51µM,.,.,.
Cc1cc(=O)n2nc(N3CCC(C(=O)NCc4ccc(Cl)cc4)CC3)sc2n1,.,.,-65.3,/,/
O=C(Cc1ccc(S(=O)(=O)N2CCOCC2)s1)Nc1ccc2c(c1)CCC2,.,.,.,.,.
COc1ccc(NS(=O)(=O)c2ccc3c(c2)[C@H]2C=CC[C@H]2[C@@H](c2ccc(C(=O)O)cc2)N3)cc1,.,.,?,/,.
COc1cccc(C=O)c1OCCCOc1cccc2cccnc12,.,.,.,.,/
Cc1ccc(NCc2ccc(O)c3ncccc23)cc1,.,.,-72.2,.,-78.4
O=[N+]([O-])c1ccc(NC(c2ccccc2)c2ccc3cccnc3c2O)cc1 (stereo unspecified),/,/,.,/,.
O=C(CCN1C(=O)/C(=C/c2ccco2)SC1=S)Nc1ccc(O)cc1C(=O)O,.,.,-67.7,/,.
COc1ccc(CCn2nnnc2C2(c3ccc(C)cc3)CC2)cc1,.,/,/,/,/
CSc1nnc2c(n1)OC(C)=Nc1ccccc1-2,.,.,-66,.,.
Oc1ccc(COC2CCN(Cc3ccccc3)C2)c2cccnc12 (stereo unspecified),.,.,/,?,/
O=C(Nc1ccc(F)c(F)c1)C1CCN(S(=O)(=O)c2cccs2)CC1,.,.,.,.,.
O=C(N/N=C/C=C/c1ccccc1)c1ccccn1,.,.,.,?,.
Oc1ccc(NCc2cccs2)cc1,.,12.6µM,.,?,.
Cc1ccc(C(=O)Nc2nc(-c3ccccn3)cs2)cc1S(=O)(=O)N1CCOCC1,.,.,-91,?,-92
CCN(CC(=O)NCCN1CCOCC1)S(=O)(=O)c1ccc(F)cc1,.,.,.,/,.
Cc1cc(C)nc(N/N=C/c2cc(Br)ccc2O)n1,.,.,?,.,-81
CC(=O)NC(c1cccc([N+](=O)[O-])c1)c1ccc2cccnc2c1O (stereo unspecified),.,.,-68.6,.,-92.4
Oc1ccccc1N=Nc1ccccc1O,.,.,-86.0,/,/
COC(=O)c1c(NC(=O)CN2C(=O)NC3(CCC(C)CC3)C2=O)sc2c1CCC2 (stereo unspecified),.,.,.,.,.
SMILES,Eya2 phos inh,B2AR arrestin,Six1-Eya2 blk,L3MBTL1 inh,CtBP-E1A blk
CN1CCN(C(=O)c2cccc(-c3cc(O)c4ncccc4c3)c2)CC1,.,.,/,32µM,/
O=C(O)CNC(=O)CC1S/C(=N/N=C2/NC(=O)CS2)NC1=O (stereo unspecified),.,.,-67,/,?
O=c1cc2oc3cc(O)c(O)cc3c(-c3ccccc3[N+](=O)[O-])c-2cc1O,.,.,-71.1,/,/
CCCCCCCCCCCCCCCCCC(=O)OC(CC(=O)O)C[N+](C)(C)C (stereo unspecified),.,/,/,/,/
Cc1ccccc1NC(=O)CSc1ccsc1[N+](=O)[O-],.,.,?,25µM,.
Cc1nc2ccc(C(=O)c3ccccc3)cc2[nH]1,.,.,.,.,.
N#CCC(=O)N/N=C/c1c(-c2ccccc2)n(-c2ccccc2)c2ccccc12,.,.,.,/,.
Cc1cccc(NC(=O)CCC(=O)N/N=C/c2ccncc2)c1,.,.,.,.,.
CC(C)(C)c1ccc(S(=O)(=O)/C=C/C#N)cc1,.,/,/,/,/
COc1cc(OC)cc(-c2c(-c3cccs3)c3cc(-c4ccc(OC)c(OC)c4)ccc3n2C)c1,.,.,?,.,.
O=C(NNc1c2ccccc2nc2ccccc12)c1ccc(O)cc1,.,.,?,?,-75
Cc1ccccc1/C=N/n1c(-c2ccccn2)n[nH]c1=S,.,.,-90,22µM,.
COc1cccc(CNC(=O)COC(=O)c2ccc(N3CCCC3=O)cc2)c1,/,/,.,/,.
O=c1cc(-c2ccccc2F)[nH]c2cc3c(cc12)OCO3,.,/,/,/,/
Cc1n[nH]c(=S)n(/N=C/c2cccs2)c1=O,.,.,?,.,-72
COCCNC(=O)C(=O)NNS(=O)(=O)c1ccc(Cl)cc1,.,.,.,.,.
O=C(NCc1ccccn1)c1ccc(-c2ccccc2)cc1,.,.,.,.,.
O=C(O)CC(CN1C(=O)c2ccccc2C1=O)c1ccccc1 (stereo unspecified),/,/,.,/,.
Oc1ccc(CNc2cccc(C(F)(F)F)c2)c2cccnc12,.,.,/,12.6µM,/
Cc1ccc(S(C)(=O)=O)cc1C(=O)Nc1ccc(S(=O)(=O)Nc2nccs2)cc1,.,.,.,.,.
CC(=O)c1cn(CCOc2ccc(F)cc2)c2ccccc12,.,.,.,.[2.29 µM],.
O=C(N/N=C/C=C\c1ccco1)c1ccccn1,.,.,-88,28µM,.
O=C(O)CN1C(=O)/C(=C\c2ccc(OC(=O)c3ccco3)cc2)SC1=S,.,.,?,/,.
CC(C)S(=O)(=O)C1=NSC2=NC(=O)/C(=C\c3ccc(-c4ccccc4)o3)C(=N)N21,.,.,.,.,.
CCOC(=O)C(Nc1ccc2ccccc2c1)C(=O)OCC,.,.,.,28µM,.
CC(Sc1nnc(NC2CC2)s1)C(=O)Nc1ccc(N2CCOCC2)cc1 (stereo unspecified),.,.,.,.,.
O=C1/C(=C\c2ccco2)SC(=S)N1Cc1ccccc1,.,.,?,.,.
